Pf Dd2 growth – blocks in vitro growth of P. falciparum Dd2 | 4.3% of 120,000 active | Potency, µM (series often up to 28.9 µM), without a hit: at the highest dose activity, negative = inhibition, actives largely listed as inhibitors | P. falciparum Dd2 growth, SYBR Green, 72 h | AID 1347417; active = well fitted inhibition curve with a large enough effect;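 also: plate controls were DMSO vehicle for no effect and reference drug for full effect; nearly all actives have a fitted effect of over 65% in size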
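Infected erythrocytes (Dd2, 0.3% parasitemia, 2.5% hematocrit final) are added to compound in RPMI-1640/Albumax II medium, grown 72 h at 37C in low oxygen, then lysed with saponin/Triton-X containing SYBR Green and read by fluorescence.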
An asterisk follows results filed as active; [ ] = dose if it differs, or a comment. Many of the other results were omitted from the sample, so hits are more common in it than they were. Potency is read from the fitted curve at half-maximal effect.

Results for COc1cccc(-c2cn3c(n2)N(C(=O)C2CCC2)CCC3)c1 ?
Pf Dd2 growth: -59.1%

Results for COc1ccc(OC)c(S(=O)(=O)N[C@H]2CO[C@H]3[C@@H]2OC[C@H]3OC(=O)Nc2ccc(Oc3ccccc3)cc2)c1 ?
Pf Dd2 growth: -23.6%

How did COc1ccc(OCC(=O)N2CCN(C(=O)c3cccc(OC)c3OC)CC2)cc1 do in these assays?
Pf Dd2 growth: -0.8%

What do the screens show for `O=C(CCc1ccccc1)N1CCC(Cc2nc(-c3ccc(F)cc3)no2)CC1`?
Pf Dd2 growth: inactive

How did CCc1cn[nH]c1C1CCCN(C(=O)c2ccc(Cn3nnnc3C)cc2)C1 (stereo not given) do in these assays?
Pf Dd2 growth: 10.3%

Results for Cc1ccc(NC(=O)C(=O)NCC(c2cccnc2)N2CCOCC2)cc1Cl (stereo not given) ?
Pf Dd2 growth: -11.9%

Results for Cc1ccc(/C=C/c2onc(C)c2S(=O)(=O)N2CCC(C(=O)N3CCC(N(C)C(C)C)CC3)CC2)cc1 ?
Pf Dd2 growth: 10µM*

What do the screens show for `Cc1ccc(C(=O)N2CCCC3(C2)NC(=O)N(Cc2cccc(Cl)c2)C3=O)cc1F` (stereo not given)?
Pf Dd2 growth: -19.5%

Results for CN1C(=O)C(c2ccccc2)CC12CCN(C(=O)CN1CCCC1)CC2 (stereo not given) ?
Pf Dd2 growth: 6.2%

How did COc1ccc([C@H]2C[C@@H](O)[C@@H](O)[C@@H]2NCc2cccc(C(F)(F)F)c2)cc1 do in these assays?
Pf Dd2 growth: 8.91µM*

What do the screens show for `CC(C)C[C@@H]1N[C@H](C(=O)NC2CC2)Cc2cn(Cc3nccn3C)c3cccc1c23`?
Pf Dd2 growth: 11.2µM*

What do the screens show for `Cc1cn2nc(C(=O)N3CCC(NC(=O)Cc4ccc(Cl)cc4)CC3)cc2c(=O)[nH]1`?
Pf Dd2 growth: 2.51µM*

Results for CS(=O)(=O)N1CCCN(C(=O)c2ccsc2)CCNC(=O)CC1c1ccccc1 (stereo not given) ?
Pf Dd2 growth: 2.7%

How did COc1ccc(-c2cc(C(=O)O)cc(S(=O)(=O)N3CCN(C)CC3)c2)cc1 do in these assays?
Pf Dd2 growth: -1.7%

Results for Cn1cnc(S(=O)(=O)N2CCC3(CC2)CC(Cc2ccccc2)CCO3)c1 (stereo not given) ?
Pf Dd2 growth: -13.9%

How did Cc1nc(CC2CCN(C(=O)C3CCCC3)CC2)n[nH]1 do in these assays?
Pf Dd2 growth: 5.9%

Results for C[C@@H]1CN(C(=O)CCN2CCCCCC2=O)C[C@]1(C)O ?
Pf Dd2 growth: -1.3%

How did COc1ncccc1-c1nccc2c(=O)cc(-c3ccncc3)oc12 do in these assays?
Pf Dd2 growth: -6.2%[44.1 µM]

What do the screens show for `COCC1CN(S(=O)(=O)c2ccc3c(c2)OCCO3)CC12CCNCC2` (stereo not given)?
Pf Dd2 growth: -1.1%

How did Clc1ccc(-c2cnc([C@@H]3COCCN3C3CCCCC3)[nH]2)cc1 do in these assays?
Pf Dd2 growth: -27.0%[44.1 µM]

What do the screens show for `COc1cc(NC(=O)NC[C@H]2O[C@@H](CO)[C@@H](O)[C@H]2N2CCN(c3ccccc3)CC2)cc(OC)c1`?
Pf Dd2 growth: inactive

How did Cc1ccc(SC2CCN(Cc3nc(CCc4ccccc4)no3)CC2)cc1 do in these assays?
Pf Dd2 growth: -15.7%

How did C=Cc1ccc(Cn2c(C(=O)O)c(CNCc3ccccc3)c3ccc(C)cc32)cc1 do in these assays?
Pf Dd2 growth: 7.94µM*

Results for CCOc1cc(=O)n2c(c1C(=O)Nc1ccccc1)CCCC2 ?
Pf Dd2 growth: 26.6%

Results for O=C1NCCCCCCN(C(=O)COc2ccccc2)[C@H]2CCCC[C@@H]12 ?
Pf Dd2 growth: -25.0%

Results for COc1cccc(CN2CCCC(Cc3ncc(C)n3Cc3ccccc3)C2)c1 (stereo not given) ?
Pf Dd2 growth: -22.7%

Results for Cc1cccc2nnc(N3CCN(C(=O)CCc4ccccc4)CC3)n12 ?
Pf Dd2 growth: -13.8%

How did Cn1cc(CNc2ccc(-c3nc(CCCc4ccccc4)no3)cn2)cn1 do in these assays?
Pf Dd2 growth: -19.9%

What do the screens show for `O=C(c1ccc2ccccc2n1)N1C[C@@H](CO)[C@H](c2ccccn2)C1`?
Pf Dd2 growth: -23.0%

What do the screens show for `COc1cccc(C(=O)Nc2ccccc2-c2nnc(-c3cccc(OC)c3)o2)c1`?
Pf Dd2 growth: inactive

Results for Cc1ccc(C(=O)N2CCC3(CC2)N=C(c2cccc(Br)c2)NO3)cc1 ?
Pf Dd2 growth: -7.6%

What do the screens show for `COCCNC(=O)c1coc(COc2ccc3c(c2)C(c2cccc(F)c2)N(C(=O)C(C)C)CC3)n1` (stereo not given)?
Pf Dd2 growth: -10.2%

What do the screens show for `COc1cccc(CC(=O)N2CCN(C(=O)c3nnn4c3COC(c3ccc(F)cc3)C4)CC2)c1` (stereo not given)?
Pf Dd2 growth: inactive

Results for CCOC(=O)c1cnc2c(C(F)(F)F)cccc2c1Nc1cccc(C(=O)OC)c1 ?
Pf Dd2 growth: 2.82µM*

What do the screens show for `Cc1cc(=O)[nH]c(NCCNc2nccc(-c3cccnc3)n2)n1`?
Pf Dd2 growth: 0.3%

What do the screens show for `O=C(NCCc1ccccc1)c1ccc2c(c1)OCCN(c1ccccc1)C2`?
Pf Dd2 growth: 10µM*

How did CCCCOc1ccc(C2c3c(-c4ccccc4O)n[nH]c3C(=O)N2Cc2ccncc2)cc1OC (stereo not given) do in these assays?
Pf Dd2 growth: 7.08µM*

How did CN1CC(=O)N(c2ccc(Cl)cc2)Cc2c(NCCCc3ccccc3)ncnc21 do in these assays?
Pf Dd2 growth: -10.5%
